Potency data for 62 molecules are collected here from ChEMBL document CHEMBL1201862, “PubChem BioAssay data set” (2004).

Screen size: about 400,000 compounds; about 2,100 (0.53%) were called active. Another 14% or so got no clear call; they are omitted. The rule behind the calls is not given here. The sample as a whole holds a higher share of actives than the screen did.

The assay deals with Ataxin-2 (Homo sapiens) (UniProt Q99700). Put plainly: qHTS for Inhibitors of ATXN expression. The class given is functional.
Chain of Ataxin-2 (Homo sapiens) (Q99700 whole entry): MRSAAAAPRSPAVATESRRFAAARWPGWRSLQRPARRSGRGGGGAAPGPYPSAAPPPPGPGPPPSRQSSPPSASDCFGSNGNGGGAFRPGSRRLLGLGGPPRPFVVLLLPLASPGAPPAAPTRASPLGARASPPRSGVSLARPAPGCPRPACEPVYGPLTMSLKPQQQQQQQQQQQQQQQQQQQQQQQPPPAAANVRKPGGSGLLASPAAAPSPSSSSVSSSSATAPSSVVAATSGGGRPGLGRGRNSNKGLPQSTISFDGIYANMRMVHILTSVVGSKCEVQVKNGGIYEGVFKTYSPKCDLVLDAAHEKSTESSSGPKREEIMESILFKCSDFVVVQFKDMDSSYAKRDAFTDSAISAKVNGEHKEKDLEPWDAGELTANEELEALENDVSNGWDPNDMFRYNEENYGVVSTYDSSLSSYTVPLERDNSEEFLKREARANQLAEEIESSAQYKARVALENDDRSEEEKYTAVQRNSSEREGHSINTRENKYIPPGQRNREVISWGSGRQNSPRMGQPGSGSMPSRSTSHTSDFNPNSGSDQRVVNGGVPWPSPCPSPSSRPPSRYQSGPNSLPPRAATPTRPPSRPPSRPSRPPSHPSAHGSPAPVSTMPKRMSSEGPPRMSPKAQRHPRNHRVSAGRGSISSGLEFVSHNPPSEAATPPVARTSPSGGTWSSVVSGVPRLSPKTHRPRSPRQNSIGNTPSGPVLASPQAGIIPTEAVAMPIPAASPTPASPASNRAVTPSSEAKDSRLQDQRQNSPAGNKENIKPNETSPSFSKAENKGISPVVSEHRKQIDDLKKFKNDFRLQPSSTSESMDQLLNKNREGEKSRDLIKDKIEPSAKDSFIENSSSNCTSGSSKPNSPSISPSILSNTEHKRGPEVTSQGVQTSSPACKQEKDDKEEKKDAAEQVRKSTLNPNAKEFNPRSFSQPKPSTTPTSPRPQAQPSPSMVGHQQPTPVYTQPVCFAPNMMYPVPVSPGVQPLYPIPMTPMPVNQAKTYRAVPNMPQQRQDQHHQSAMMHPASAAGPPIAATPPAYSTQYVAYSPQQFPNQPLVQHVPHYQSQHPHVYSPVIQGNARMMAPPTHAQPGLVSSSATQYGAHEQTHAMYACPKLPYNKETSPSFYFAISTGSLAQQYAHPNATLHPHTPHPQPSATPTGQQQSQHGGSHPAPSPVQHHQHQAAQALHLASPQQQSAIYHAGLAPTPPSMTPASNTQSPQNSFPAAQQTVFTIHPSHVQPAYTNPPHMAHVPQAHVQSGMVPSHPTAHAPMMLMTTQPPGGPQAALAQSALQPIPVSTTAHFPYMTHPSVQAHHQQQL
Regarding `c1cn2c(NC3CCCCC3)c(-c3ccc(SC4CCCCC4)cc3)nc2cn1`, the Potency entry was “inactive”.

Regarding `CCN(CC)CCNC(=O)c1cc2c(-c3ccc(Cl)cc3)nn(C)c2s1`, the Potency is 22.4 µM (active).

`CCOC(=O)C1CCN(C(=O)Cn2c(=O)c3cccn3c3cccnc32)CC1`: the Potency result was “inactive”.

Consider `COCCNc1nc(NCCOc2ccccc2)c2sc(-c3ccccc3)cc2n1`, for which the Potency is 25.1 µM (active).

For `NNC(=O)c1sccc1OCc1ccc(Cl)cc1Cl`, the Potency entry was “inactive”.

For `COc1ccc(N2C(c3ccsc3)=Cc3cc4c(cc3C2c2c[nH]c3ccccc23)OCO4)cc1` (configuration not stated), the Potency was 28.2 µM (active).

On to `Cc1cc(O)nc2nc3ccccc3n12`, for which the Potency entry is “inactive”.

In the case of `Nc1cccc2c1C(=O)N(CCOc1ccccc1F)C2=O`, the Potency result was “inactive”.

On to `CN(C)CC1CC/C(=C\c2ccc(O)cc2)C1=O` (configuration not stated), for which the Potency is 39.8 µM (active).

Take `N=C1NC(=O)/C(=C/c2ccc(Br)cc2)S1`: the Potency result was “inactive”.

For `Nc1cccc2c1C(=O)N(CC(=O)NC13CC4CC(CC(C4)C1)C3)C2=O`, the Potency entry is “inactive”.

For `COCCNC(=O)c1c(N)n(-c2cccc(C)c2)c2nc3ccccc3nc12`, the Potency result is “inactive”.

Consider `O=C1Nc2cc(C(=O)N3CCC(N4CCCCC4)CC3)ccc2S/C1=C\c1ccccc1`, for which the Potency was 39.8 µM (active).

Regarding `CCO/C(O)=C1/C(CC)=Nc2ccccc2N=C1NS(=O)(=O)c1cccc(C(C)=O)c1`, the Potency entry was “inactive”.

As to `Cc1ccc2nc(NCCC(=O)O)nc(-c3ccccc3)c2c1`, the Potency entry was “inactive”.

For `CC1CN(c2ccc([N+](=O)[O-])c(NCCOc3ccc(Cl)cc3)c2)CC(C)N1` (configuration not stated), the Potency result is “inactive”.

Regarding `CCC(c1ccc(O)c(O)c1)C(CC)c1ccc(O)c(O)c1` (configuration not stated), the Potency is 31.6 µM (active).

`Cc1ccccc1/C=N/Nc1ccnc2cc(Cl)ccc12`: the Potency is 28.2 µM (active).

For `Cc1nc2scc(-c3ccccc3)c2c(=O)n1N=C1C=CC(=O)C=C1`, the Potency result is “inactive”.

On to `CCC/C=C/c1ccc(CN2C(C(C)C)C(=O)N(Cc3cn(CCC4OCCO4)nn3)CCS2(=O)=O)cc1` (configuration not stated), for which the Potency was 35.5 µM (active).

As to `CC(=O)OCCn1c2nc(=O)[nH]c(=O)c-2nc2cc(C)c(C)cc21`, the Potency entry is “inactive”.

Consider `CCN(CC)c1ccc(/C=C(\C#N)C(=O)NCc2ccccc2)cc1`, for which the Potency entry is “inactive”.

With `CC(C)(C)NC(=O)CSc1nnc(NC(=O)CCc2ccccc2)s1`, the Potency result is “inactive”.

In the case of `C(=C\c1nccc2c1[nH]c1ccccc12)/c1ccccc1`, the Potency entry is “inactive”.

For the molecule `CCN1CCN(Cc2ccc(NC(=O)c3ccc(C)c(NC(=O)c4cccc5[nH]ccc45)c3)cc2C(F)(F)F)CC1`, the Potency was 35.5 µM (active).

Regarding `COc1ccc(NC(=O)c2ccc(NC(=O)CN3CCN(c4ccc(O)cc4)CC3)cc2)cc1`, the Potency was 31.6 µM (active).

On to `CC(C)c1ccc2[nH]c3c(c2c1)CCC/C3=N\NC(=O)c1ccncc1`, for which the Potency entry was “inactive”.

`COC(=O)COc1cccc2c(=O)n(CC(=O)N3CCCCC3)ccc12`: the Potency entry was “inactive”.

Regarding `Cc1cc(C)c2c(N)c(C(=O)NN3CC(=O)N(c4cccc(Cl)c4)CC3=O)sc2n1`, the Potency result is “inactive”.

With `CC(C)OC(=O)c1ccc(NCc2cc(O)ccc2O)cc1Cl`, the Potency is 20 µM (active).

Turning to `NC(=S)N/N=C/c1c[nH]c2ccc(OCc3ccccc3)cc12`, the Potency is 12.6 µM (active).

`Cc1ccnc(NC(=O)c2cc3c(=O)oc4ccc(C)cc4c3s2)c1`: the Potency is 20 µM (active).

As for `CCN(CC)C(=O)CN1C(=O)c2cccc3cccc1c23`, the Potency entry is “inactive”.

With `CCN(CC)CCn1c(=N)n(CC(=O)c2ccc(Br)s2)c2ccccc21`, the Potency result was “inactive”.

Regarding `CC[C@H]1C(c2ccc(F)cc2)=NN(c2ccccc2)[C@@H]1CO`, the Potency entry is “inactive”.

Take `Cn1c(N)c(C(=O)COC(=O)CCOc2ccc(C(C)(C)C)cc2)c(=O)n(C)c1=O`: the Potency result is “inactive”.

Take `COc1ccc(C(=O)C(CN2CCCC2)c2ccccc2)cc1` (configuration not stated): the Potency is 28.2 µM (active).

Turning to `Nc1cccc2c1C(=O)N(C(=O)c1ccc(S(=O)(=O)N3CCCCCC3)cc1)C2=O`, the Potency entry is “inactive”.

For `CCN(CC)CCCNC(=O)c1cc2c(-c3ccc(Cl)cc3)nn(C)c2s1`, the Potency was 17.8 µM (active).

For the molecule `Cc1nc2ccccc2n1/N=C/c1ccc([N+](=O)[O-])s1`, the Potency was 23.8 µM (active).

In the case of `O=C(CCC(=O)N/N=C/c1cc(Cl)cc(Cl)c1O)NCc1ccccc1`, the Potency entry was “inactive”.

As for `COc1ccc(OC)c(S(=O)(=O)N2CCN(c3ccccc3)CC2)c1`, the Potency result is “inactive”.

On to `Cc1c2c(n3c(nc4ccccc43)c1C#N)N(CCN(C)C)CC2`, for which the Potency entry is “inactive”.

Regarding `Brc1ccc2ncc(Br)cc2c1`, the Potency entry was “inactive”.

For `O=C(O)C1CCN(c2nc(-c3ccccc3)c3cc(Br)ccc3n2)CC1`, the Potency result was “inactive”.

On to `N=c1c(C(=O)NCC2CCCO2)cc2c(=O)n3ccccc3nc2n1Cc1ccccc1Cl` (configuration not stated), for which the Potency entry was “inactive”.

For `Nc1c(C(=O)NCc2ccccc2)c2nc3ccccc3nc2n1CCCN1CCOCC1`, the Potency result is “inactive”.

Consider `COc1ccc(-c2c(C)c3ccc(O)c(CN4CCCCC4)c3oc2=O)cc1OC`, for which the Potency result was “inactive”.

For the molecule `O=C(O)/C=C/C(=O)NNc1ccc([N+](=O)[O-])cc1`, the Potency is 13.4 µM (active).

With `O=S(=O)(CCSc1ccccn1)c1nc2ccccc2s1`, the Potency was 22.4 µM (active).

As to `Cc1cc(S(=O)(=O)c2cc3ccc(O)c(C)c3oc2=O)ccc1F`, the Potency entry was “inactive”.

Take `CN1CCc2c(sc(NC(=O)c3ccc(S(=O)(=O)N4CCCCCC4)cc3)c2C(N)=O)C1`: the Potency result is “inactive”.

`CCN(CC)c1ccc2cc(-c3nnc(-c4ccncc4)o3)c(=O)oc2c1`: the Potency entry is “inactive”.

As to `CCN(Cc1cc(=O)n2cc(Cl)c(C)c(Cl)c2n1)Cc1nc(O)c2ccccc2n1`, the Potency entry is “inactive”.

As to `CCOc1ccc(-c2nnc(SCC(=O)Nc3ccc4c(c3)c3ccccc3n4CC)n2N)cc1`, the Potency is 31.6 µM (active).

Consider `CCCCCCSc1ccc(-c2nc3cnccn3c2NCCCC)cc1`, for which the Potency result was “inactive”.

As to `COc1ccc(C2C=C(c3ccccc3)Nc3ncnn32)cc1` (configuration not stated), the Potency result was “inactive”.

Regarding `Cc1ccc(S(=O)(=O)[N-]c2nc3ccccc3nc2-[n+]2ccn(Cc3ccccc3)c2)cc1`, the Potency entry was “inactive”.

As for `CNC(=O)Nc1cc(C(F)(F)F)cc(C(F)(F)F)c1`, the Potency entry is “inactive”.

As to `Nc1nc(Br)c2ccccc2c1-c1ccccc1`, the Potency entry is “inactive”.

In the case of `CC1Nc2ccccc2C(=O)N1NS(C)(=O)=O` (configuration not stated), the Potency result was “inactive”.

With `Cc1ccc(Nc2c(-c3ccsc3)nc3cccc(C)n23)cc1`, the Potency is 25.1 µM (active).
